# Compound activity deposited in PubChem BioAssay by National Center for Advancing Translational Sciences (NCATS).
# NS1 function inh: influenza NS1 inhibition; Potency, µM (series often up to 46.1 µM), for inactives: at the highest dose activity, positive = more growth; hit rate 0.4% among 270,000; calls by dose curve; note: potency is the fitted concentration of half-maximal effect; actives are rising curves; nearly all actives have a fitted effect of over 50% in size
#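 Read-out: OD600 growth recovery of NS1-expressing budding yeast. Cells grown overnight at 30C in -URA glucose medium, washed, resuspended and diluted 1:100 in 2% galactose assay medium, pH 6.0. Same strain lacking NS1 served as positive control.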
# SARS PLpro yeast: inhibitors of SARS-CoV papain-like protease in yeast; S. cerevisiae expressing SARS-CoV PLpro, growth rescue; Potency, µM (titrated, usually from 32.9 µM), without a hit: top-dose activity, positive = growth rescue, hits mostly activators; hit rate 0.19% among 330,000; calls by dose curve; note: potency is the fitted concentration of half-maximal effect; 0% is about no effect; nearly all actives have a fitted effect of over 55% in size
# LmPK inh: inhibitors of Leishmania mexicana pyruvate kinase; Q27686; purified LmPK, Kinase-Glo ATP luminescence, 1 h; Potency, µM (series often up to 57.5 µM), inactives show top-dose activity change, negative = inhibition, usual class: inhibitors; hit rate 0.37% among 290,000; AID 1721; note: potency is the fitted concentration of half-maximal effect; % is set by controls: 0 for no effect and ±100 for the full control effect
# Target sequence (Q27686 whole entry, looked up): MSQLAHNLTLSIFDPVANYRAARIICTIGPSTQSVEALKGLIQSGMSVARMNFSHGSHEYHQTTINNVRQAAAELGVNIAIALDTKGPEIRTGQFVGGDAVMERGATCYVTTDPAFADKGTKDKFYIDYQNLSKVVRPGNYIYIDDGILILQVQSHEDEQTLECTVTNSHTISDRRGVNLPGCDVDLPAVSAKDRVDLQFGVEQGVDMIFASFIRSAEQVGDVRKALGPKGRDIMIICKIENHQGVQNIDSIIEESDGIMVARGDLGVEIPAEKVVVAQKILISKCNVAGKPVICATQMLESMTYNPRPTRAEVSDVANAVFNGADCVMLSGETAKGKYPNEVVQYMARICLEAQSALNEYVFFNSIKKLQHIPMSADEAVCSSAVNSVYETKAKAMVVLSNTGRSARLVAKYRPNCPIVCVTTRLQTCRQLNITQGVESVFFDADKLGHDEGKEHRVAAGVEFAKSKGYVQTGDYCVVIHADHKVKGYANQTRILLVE
#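 Kinase-Glo luminescence read after 1 h RT reaction of 0.1 nM LmPK with 0.5 mM PEP and 0.1 mM ADP. Activity scaled between uninhibited and enzyme-free controls.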
# RE007 growth inh: less growth of the S. pombe RE007 Vpr strain; S. pombe RE007 Vpr strain, BacTiter-Glo ATP luminescence, 24 h; Potency, µM (top dose mostly 92.2 µM), for the others: at the top dose activity change, negative = less growth, hits mostly inhibitors; hit rate 0.21% among 360,000; active = well fitted falling curve with a large enough effect; inconclusive = small, poorly fitted or top-dose-only effect; inactive = no such curve, though single readings can be large or run the other way; note: potency is the fitted concentration of half-maximal effect; % is set by controls: 0 for no effect and ±100 for the full control effect; nearly all actives have a fitted effect of over 50% in size
#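 Fission yeast strain RE007, carrying one chromosomally integrated HIV-1 vpr copy, was seeded at OD 0.01 in PMG+AL medium with 23 nL pinned compound. After 24 h at 30 °C and 99% humidity, viability was read by BacTiter-Glo luminescence.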
# Sm TGR block: blocks Schistosoma mansoni thioredoxin glutathione reductase; purified TGR, DTNB reduction, TNB absorbance 405 nm; Potency, µM (doses to about 114 µM), for inactives: at the highest dose activity change, negative = inhibition, usual class: inhibitors; hit rate 3% among 360,000; AID 485364; note: potency is the fitted concentration of half-maximal effect; % is set by controls: 0 for no effect and ±100 for the full control effect; nearly all actives have a fitted effect of over 60% in size
#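 Kinetic colorimetric format: TGR-catalysed, NADPH-driven DTNB reduction monitored via TNB absorbance. Enzyme dispensed at 20 nM; compound exposure 15 min at room temperature before reaction start.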
# Tb PYK inh: T. brucei pyruvate kinase inhibition; Q57TT1; hit rate 0.12% among 410,000; TbPYK enzyme, Kinase-Glo Plus ATP luminescence, 45 min; Potency, µM (titrated, usually from 76.8 µM), for inactives: at the top dose activity, negative = inhibition, hits mostly inhibitors; note: potency is the fitted concentration of half-maximal effect; % is set by controls: 0 for no effect and ±100 for the full control effect; nearly all actives have a fitted effect of over 50% in size
#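 TbPYK + substrate in 50 mM TEA pH 7.2, 100 mM KCl, 10 mM MgCl2, 0.05% BSA, 0.01% Tween-20; cpd pinned; ADP 130 uM final; 45 min RT; Kinase-Glo Plus 10 min; luminescence endpoint.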
# NS1 inh valid: influenza NS1 function inhibition validation | shares compounds with NS1 function inh | influenza NS1 function cell assay, 15-point titration | activity change, negative = inhibition, % at 32.9 µM | 1,400 tested, under 10 active | AID 492980; calls by dose curve; note: 0% is about no effect
# The depositor's hits bear a star; ? = inconclusive; · = no result shown. Compounds with a hit are over-represented: about 3.3% of the library has one in this group of screens. Unless noted, calls come from the whole dose curve; as a rule, active = well fitted curve in the direction sought with a large enough effect; inconclusive = small, poorly fitted or top-dose-only effect, or another doubt; inactive = no such curve, though single readings can be large; an effect the other way counts as inactive or inconclusive.
SMILES,NS1 function inh,SARS PLpro yeast,LmPK inh,RE007 growth inh,Sm TGR block,Tb PYK inh,NS1 inh valid
C[C@H](CC(=O)O)C(C(=O)O)C(=O)O,-1%,·,·,·,·,·,·
Nc1c(C(=O)NCc2ccco2)sc2nc(N3CCOCC3)c3c(c12)CCCC3,25µM*,0%,-11%,-14%,?,-17%,0
COc1ccc(CNC(=O)c2ccc3c(c2)nc2n3CCC(C)C2)c(OC)c1 (configuration not stated),·,·,·,·,4%,-2%,·
Cc1ccc(C(=O)CSc2nnc(-c3ccco3)n2Cc2ccccc2)cc1,-25%,6%,3%,-22%,-13%,?,·
Cc1ccc(-n2nnnc2SCC(=O)c2cc(C)n(-c3cc(C)on3)c2C)c(C)c1,?,11%,4%,-16%,-24%,-6%,-15
CCc1ccc(/C=C2\CN(CC)Cc3c2nc2ccccc2c3C(=O)O)cc1,3.5µM*,1%,-11%,4%,-21%,-3%,-15
COc1ccc2c3c([nH]c2c1)[C@H]1C[C@@H]2[C@@H](C[C@@H](O)[C@H](OC)[C@H]2C(=O)O)CN1CC3,-8%,·,·,·,·,·,·
O=C(Cn1c2c(sc1=O)C1c3ccccc3OCC1CS2)Nc1ccc(Cl)c(Cl)c1 (configuration not stated),20µM*,4%,3%,5%,-30%,-11%,-5
Nc1ccc(-c2nc3cc(N)ccc3n2CCO)cc1,7.9µM*,1%,-7%,13%,2%,-7%,2
Cc1ccsc1/C=C(\C(=O)c1ccc(OC(C)C)cc1)c1nc2ccccc2o1,14µM*,5%,6%,-6%,6%,-1%,-29
O=S(=O)(Nc1ccc(O)c(Sc2nc3ccccc3s2)c1)c1cccc2ccccc12,20µM*,?,9%,6%,4%,1%,-10
CC(=O)Nc1ccc(S(=O)(=O)Oc2ccc(C(=S)N3CCC(O)CC3)cc2)cc1,?,-15%,9%,-3%,-2%,-20%,-18
O=C(NNc1nc2cc3c(cc2s1)OCO3)c1ccc(F)cc1,?,-11%,-1%,8%,-19%,-28%,-10
O=S(=O)(NCc1ccc(Cl)cc1)c1ccc2[nH]c3c(c2c1)CCCC3,·,·,·,·,-12%,0%,·
CCOc1ccc(C2=Nc3ccc(Br)cc3C(c3ccc(N4CCOCC4)cc3)=NN2)cc1,?,-5%,-1%,11%,-9%,1%,-7
NC(=O)C1CCN(C(=O)C23CC4CC(CC(C4)C2)C3)CC1,?,1%,0%,1%,-21%,-2%,-9
CCOC(=O)C1CCCN(C(=O)c2ccc3c(c2)sc2nc(-c4cccc(OC)c4)cn23)C1 (configuration not stated),·,·,·,·,-11%,6%,·
CCOC(=O)C1CCN(C(=O)CSc2ccccc2)CC1,11µM*,1%,-8%,4%,-33%,-17%,17
O=c1c(S(=O)(=O)c2ccccc2)cn(Cc2ccc(F)cc2)c2cc(N3CCCC3)c(F)cc12,·,·,·,·,0%,5%,·
CC(=O)c1ccc(OCCCN2CCCCC2)cc1,6%,4%,3%,9%,1%,-3%,·
Cc1ccc2nc(Cl)c3cc(C(=O)NC4CCCCC4)sc3c2c1,·,·,·,·,-4%,-7%,·
COc1cc2c(cc1OC)CN(CC(=O)Nc1ccc(S(=O)(=O)N3CCCC3)cc1)CC2,-7%,3%,-5%,-9%,-6%,2%,·
COc1cc(/C=N/n2c(-c3n[nH]c4c3CCC4)n[nH]c2=S)ccc1O,5.6µM*,3%,-23%,8%,1%,?,?
COC(=O)c1[nH]c2ccc(C)cc2c1NS(=O)(=O)c1ccc(F)c(C)c1,1.8µM*,1%,2%,-17%,-24%,-13%,-39
